PKM2 inh: qHTS Assay for Inhibitors of Human Muscle isoform 2 Pyruvate Kinase | Pyruvate kinase PKM (Homo sapiens), P14618 | purified PKM2, ATP generation, Kinase-Glo luminescence | Potency, µM (doses to about 57.5 µM), most hits filed as inhibitors | 0.058% of 260,000 active | AID 1634, 2009; note: nearly all actives have a fitted effect of over 60% in size
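Coupled luciferase luminescence (Kinase-Glo) detects ATP generated from 0.1 mM ADP and 0.5 mM PEP in imidazole buffer pH 7.2 with KCl, MgCl2; 1 h at room temperature. Enzyme at intermediate activity; normalized to uninhibited and no-enzyme controls.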
PKM2 inh CRC: Confirmation Concentration-Response Assay for Inhibitors of Human Muscle isoform 2 Pyruvate Kinase; purified hPK-M2, Kinase-Glo ATP luminescence, 1 h; shares compounds with PKM2 inh; 50% of 55 active; Potency, µM (titrated, usually from 57.5 µM), hits mostly inhibitors
PKM2 FLuc cs: Secondary assay for Inhibitors of Human Pyruvate Kinase M2 isoform: FLuc Counterscreen; Potency, µM (series often up to 57.5 µM), hits mostly inhibitors; Kinase-Glo firefly luciferase, luminescence, 8 min; shares compounds with PKM2 inh; 30% of 55 active
PKM2 inh LDH: Secondary assay for Inhibitors of Human Pyruvate Kinase M2 isoform; shares compounds with PKM2 inh; purified hPK-M2, LDH-coupled NADH fluorescence kinetic; Potency, µM (top dose mostly 57.5 µM), usual class: inhibitors; 55 tested, under 10 active; AID 2267, 2010
Large screens that a line does not name were inactive (follow-up assays come after a bar, where shown). The entries come from a sample that favours hits as a whole. Calls come from the whole dose curve; as a rule, active = well fitted curve in the direction sought with a large enough effect; inconclusive = small, poorly fitted or top-dose-only effect, or another doubt; inactive = no such curve, though single readings can be large; an effect the other way counts as inactive or inconclusive.

COc1cc(N2CCOCC2)ccc1/C=C1\C(=O)NC(=O)N(Cc2ccc3c(c2)OCO3)C1=O	none
Cc1ccccc1N(CC(=O)NC1CCCC1)C(=O)c1csnn1	none
O=c1c2ccccc2[se]n1-c1ccccc1	PKM2 inh 6.3µM | PKM2 inh CRC 5.8µM | PKM2 FLuc cs 21µM | PKM2 inh LDH inconclusive
O=C1c2ccccc2C(=O)N1SC1CCCCC1	none
Nn1c(COc2ccc(Cl)cc2)n[nH]c1=S	none

From PubChem BioAssay
